According to PubChem BioAssay (Tox21):
Results filed as inconclusive are left out. Calls of active or inactive are those of the source. Unless noted, calls follow the shape of the dose curve; as a rule, active = well fitted curve in the direction sought with a large enough effect in the repeat runs; inconclusive = weak or mixed curves; inactive = no such curve, though single readings can be large; an effect the other way counts as inactive or inconclusive.

Experiments:
[1] = qHTS assay to identify small molecule agonists of the peroxisome proliferator-activated receptor delta (PPARd) signaling pathway - cell viability counter screen (AID 743211); also: nearly all actives have a fitted effect of over 55% in size
How it was run: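 Read-out: CellTiter-Glo luminescence, 30 min RT, measured in the same wells as the beta-lactamase reporter. Cells: GeneBLAzer PPAR delta UAS-bla HEK293H, 3000 cells/well, compound exposure 17 h at 37C.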

[2] = molecular target: Peroxisome proliferator-activated receptor delta (Homo sapiens) (UniProt Q03181); experiment: qHTS assay to identify small molecule agonists of the peroxisome proliferator-activated receptor delta (PPARd) signaling pathway (AID 743212; calls by dose curve)
How it was run: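 HEK293H PPARd-bla cells; 5 h preincubation 37 C/5% CO2; compound (DMSO) 37 C; LiveBLAzer B/G FRET substrate 2 h RT; fluorescence intensity.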

[3] = qHTS assay to identify small molecule antagonists of the peroxisome proliferator-activated receptor delta (PPARd) signaling pathway - cell viability counter screen (AID 743213); also: nearly all actives have a fitted effect of over 50% in size
How it was run: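 PPARd-bla HEK293H cells were treated with compounds plus agonist L165041 (300 nM final) for 17 h at 37 C. Viability was then read in the same wells by CellTiter-Glo luminescence after 30 min at room temperature.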

[4] = molecular target: Peroxisome proliferator-activated receptor delta (Homo sapiens) (UniProt Q03181); experiment: qHTS assay to identify small molecule antagonists of the peroxisome proliferator-activated receptor delta (PPARd) signaling pathway (AID 743215; active = well fitted inhibition curve with a large enough effect in the signal ratio in the repeat runs, not every such curve was filed as active; the % refers to the signal ratio;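 also: cells stimulated with agonist L165041 at 300 nM final during compound exposure; series mostly up to about 62 µM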)
How it was run: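 PPARd UAS-bla HEK293H cells were pre-incubated 5 h at 37 C, then given test compounds in DMSO plus agonist L165041 (300 nM final). After 17 h at 37 C, beta-lactamase FRET substrate was added; fluorescence read after 2 h at room temperature.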

[5] = molecular target: Bile acid receptor (Homo sapiens) (UniProt Q96RI1); experiment: qHTS assay to identify small molecule antagonists of the farnesoid-X-receptor (FXR) signaling pathway (AID 743217; active = well fitted inhibition curve with a large enough effect in the signal ratio in the repeat runs, not every such curve was filed as active; the % refers to the signal ratio)
How it was run: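 FXR-UAS-bla HEK 293T cells pre-incubated 5 h at 37 °C, then exposed to compounds with chenodeoxycholic acid (50 uM final) for 16 h at 37 °C. Beta-lactamase reporter read by LiveBLAzer B/G FRET substrate fluorescence after 2 h at room temperature.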

[6] = qHTS assay to identify small molecule agonists of the farnesoid-X-receptor (FXR) signaling pathway - cell viability counter screen (AID 743218); also: nearly all actives have a fitted effect of over 45% in size
How it was run: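 FXR-UAS-bla HEK 293T cells, plated 5 h at 37 C, were exposed to compounds for 16 h at 37 C. CellTiter-Glo was then added to the same wells as the bla readout; luminescence read after 30 min at room temperature.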

[7] = molecular target: Bile acid receptor (Homo sapiens) (UniProt Q96RI1); experiment: qHTS assay to identify small molecule agonists of the farnesoid-X-receptor (FXR) signaling pathway (AID 743220; active = well fitted activation curve with a large enough effect in the signal ratio in the repeat runs, not every such curve was filed as active; the % refers to the signal ratio)
How it was run: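 Beta-lactamase reporter under UAS control in GeneBLAzer FXR HEK 293T cells (5000/well) measured with LiveBLAzer FRET substrate after 2 h at room temperature. Compound exposure lasted 16 h at 37C.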

[8] = qHTS assay to identify small molecule antagonists of the farnesoid-X-receptor (FXR) signaling pathway - cell viability counter screen (AID 743221; active = well fitted cell-killing curve with a large enough effect in the repeat runs, not every such curve was filed as active; also: nearly all actives have a fitted effect of over 50% in size)
How it was run: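 HEK 293T FXR-bla cells, 5 h pre-incubation; compound + CDCA 50 uM final, 16 h, 37 C; beta-lactamase FRET read first, then CellTiter-Glo luminescence, 30 min RT.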

[9] = molecular target: Vitamin D3 receptor (Homo sapiens) (UniProt P11473); experiment: qHTS assay to identify small molecule agonists of the vitamin D receptor (VDR) signaling pathway (AID 743222; calls by dose curve)
How it was run: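 VDR-bla cells were plated 4 h at 37C/5% CO2, then exposed to compounds in DMSO for 16 h. After LiveBLAzer B/G FRET substrate addition and 2 h at room temperature, beta-lactamase reporter fluorescence was read.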

[10] = molecular target: Vitamin D3 receptor (Homo sapiens) (UniProt P11473); experiment: qHTS assay to identify small molecule antagonists of the vitamin D receptor (VDR) signaling pathway (AID 743223; active = well fitted inhibition curve with a large enough effect in the signal ratio in the repeat runs, not every such curve was filed as active; the % refers to the signal ratio)
How it was run: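 Beta-lactamase reporter read-out: FRET substrate fluorescence after 2 h at room temperature, following 16 h exposure of VDR-bla cells to test compound plus 3 nM (final) 1alpha,25-dihydroxyvitamin D3 agonist at 37C.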

[11] = qHTS assay to identify small molecule antagonists of the vitamin D receptor (VDR) signaling pathway - cell viability counter screen (AID 743225); also: nearly all actives have a fitted effect of over 50% in size
How it was run: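 Viability counter screen run in the same wells as the beta-lactamase reporter assay: HEK 293T VDR-UAS-bla cells, 16 h compound exposure at 37C with 3 nM (final) 1-alpha,25-dihydroxyvitamin D3. CellTiter-Glo luminescence, 30 min, room temperature.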

[12] = qHTS assay to identify small molecule agonists of the NFkB signaling pathway (AID 1159509; active = well fitted curve in the direction sought with a large enough effect in the signal ratio in the repeat runs, not every such curve was filed as active; the % refers to the signal ratio; also: series mostly up to about 61 µM)
How it was run: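 ME-180 NFkB-bla, 2,000 cells/well, overnight plating; cpd pinned in DMSO, 5 h 37 C; B/G FRET substrate 1.5 h RT; ex 405, em 460/530 nm.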

[13] = qHTS assay to identify small molecule agonists of the NFkB signaling pathway - cell viability counter screen (AID 1159515; calls by dose curve; also: series mostly up to about 61 µM; nearly all actives have a fitted effect of over 55% in size)
How it was run: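 NFkB-bla ME-180 cells, 2,000/well, were plated overnight at 37 C, 5% CO2, then exposed to compounds in DMSO for 5 hr. After the bla FRET read, CellTiter-Glo was added to the same wells; luminescence was read after 30 min at room temperature.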

[14] = qHTS assay to identify small molecule agonists of the endoplasmic reticulum stress response signaling pathway (AID 1159516; active = well fitted activation curve with a large enough effect in the signal ratio in the repeat runs, not every such curve was filed as active; the % refers to the signal ratio)
How it was run: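 CellSensor ESRE-bla HeLa cells, carrying a beta-lactamase reporter driven by the ER stress response element, were plated overnight and exposed to compounds for 5 hr at 37 C. Reporter activity was read as FRET substrate fluorescence after 2 hr at room temperature.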

[15] = qHTS assay to identify small molecule agonists of the endoplasmic reticulum stress response signaling pathway - cell viability counter screen (AID 1159517; calls by dose curve; also: series mostly up to about 61 µM; nearly all actives have a fitted effect of over 50% in size)
How it was run: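 HeLa cells carrying an ESRE-driven beta-lactamase reporter receive compound for 5 hr at 37 C. Cell viability is then gauged with CellTiter-Glo by luminescence, 30 min at room temperature.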

[16] = qHTS assay to identify small molecule antagonists of the retinoid-related orphan receptor gamma (ROR-gamma) signaling pathway - cell viability counter screen (AID 1159520); also: nearly all actives have a fitted effect of over 50% in size
How it was run: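 Cytotoxicity was read from cellular ATP (CellTiter-Glo luminescence) after 16 hr at 37 C with 1 uM doxycycline induction. The inducer was added 2 hr after compound transfer to Tet-on ROR gamma CHO cells.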

[17] = molecular target: Nuclear receptor ROR-gamma (Homo sapiens) (UniProt P51449); experiment: qHTS assay to identify small molecule antagonists of the retinoid-related orphan receptor gamma (ROR-gamma) signaling pathway (AID 1159521)
How it was run: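 Luminescence readout (ONE-Glo, 30 min RT) after 16 h doxycycline induction; loss of signal scored as antagonism. CHO cells with TET-inducible RORγ and RORE-LUC reporter; compounds added 2 h before 1 uM final doxycycline.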

[18] = qHTS assay to identify small molecule agonists of the AP-1 signaling pathway - cell viability counter screen (AID 1159525; calls by dose curve; also: nearly all actives have a fitted effect of over 55% in size)
How it was run: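 Luminescent ATP readout (Cell Titer Glo, 30 min RT), normalised to DMSO and tetra n-octyl ammonium bromide controls. Cells were ME-180 AP-1-bla in 0.5% dialyzed FBS Opti-MEM, with a 5 h, 37 °C compound exposure.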

[19] = qHTS assay to identify small molecule agonists of the AP-1 signaling pathway (AID 1159526; calls by dose curve)
[20] = qHTS assay to identify small molecule agonists of the vitamin D receptor (VDR) signaling pathway - cell viability counter screen (AID 743224)
How it was run: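 VDR-bla cells were preincubated 4 h at 37C/5% CO2, then exposed to compounds for 16 h. After the 2 h room-temperature bla FRET read, CellTiter-Glo was added to the same wells and luminescence read after 30 min.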

Measured: Potency

Sequence of Bile acid receptor (Homo sapiens) (Q96RI1 whole entry, looked up): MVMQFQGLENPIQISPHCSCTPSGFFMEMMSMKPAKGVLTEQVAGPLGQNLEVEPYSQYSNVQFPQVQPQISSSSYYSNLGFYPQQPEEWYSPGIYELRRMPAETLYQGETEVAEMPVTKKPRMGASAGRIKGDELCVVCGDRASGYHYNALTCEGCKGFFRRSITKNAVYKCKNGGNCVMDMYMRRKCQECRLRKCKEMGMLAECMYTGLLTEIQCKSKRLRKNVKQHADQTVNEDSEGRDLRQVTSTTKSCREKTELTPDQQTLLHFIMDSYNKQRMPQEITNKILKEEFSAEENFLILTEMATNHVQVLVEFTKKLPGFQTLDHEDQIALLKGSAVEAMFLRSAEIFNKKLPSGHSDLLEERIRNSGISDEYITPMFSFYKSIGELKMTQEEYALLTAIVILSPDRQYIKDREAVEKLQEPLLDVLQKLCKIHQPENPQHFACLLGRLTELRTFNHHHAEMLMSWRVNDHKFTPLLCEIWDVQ
Sequence of Peroxisome proliferator-activated receptor delta (Homo sapiens) (Q03181 whole entry, looked up): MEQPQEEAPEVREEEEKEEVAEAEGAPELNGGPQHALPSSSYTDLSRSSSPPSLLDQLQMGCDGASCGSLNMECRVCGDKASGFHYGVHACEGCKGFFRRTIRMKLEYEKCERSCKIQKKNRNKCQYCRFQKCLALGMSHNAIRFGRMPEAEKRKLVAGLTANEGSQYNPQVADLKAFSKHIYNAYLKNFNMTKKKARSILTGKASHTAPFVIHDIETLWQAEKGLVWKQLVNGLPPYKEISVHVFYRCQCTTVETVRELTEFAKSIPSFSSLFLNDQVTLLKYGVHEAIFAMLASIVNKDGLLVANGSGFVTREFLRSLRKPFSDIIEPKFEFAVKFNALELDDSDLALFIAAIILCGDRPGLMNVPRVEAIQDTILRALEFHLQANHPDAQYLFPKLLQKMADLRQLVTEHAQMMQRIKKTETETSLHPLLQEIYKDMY
Sequence of Vitamin D3 receptor (Homo sapiens) (P11473 whole entry, looked up): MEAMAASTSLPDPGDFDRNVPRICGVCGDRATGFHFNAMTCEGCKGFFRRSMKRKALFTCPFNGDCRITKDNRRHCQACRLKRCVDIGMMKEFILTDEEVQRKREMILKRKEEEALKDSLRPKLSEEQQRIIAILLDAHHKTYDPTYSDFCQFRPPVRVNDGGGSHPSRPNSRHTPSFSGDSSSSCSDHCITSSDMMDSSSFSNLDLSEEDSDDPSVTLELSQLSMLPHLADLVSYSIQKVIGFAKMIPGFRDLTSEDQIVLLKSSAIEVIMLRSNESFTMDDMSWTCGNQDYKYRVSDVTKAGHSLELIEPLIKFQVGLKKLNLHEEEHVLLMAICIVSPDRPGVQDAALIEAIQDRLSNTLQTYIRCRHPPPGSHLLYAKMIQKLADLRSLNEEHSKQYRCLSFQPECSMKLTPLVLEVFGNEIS

c1ccccc1
not listed: [20]
inactive: all other assays above

CC(=O)OCC(=O)[C@@]1(O)[C@H](OC(C)=O)C[C@H]2[C@@H]3CCC4=CC(=O)C=C[C@]4(C)[C@@]3(F)[C@@H](O)C[C@@]21C
inactive: all assays above

O=C1NC2NC(=O)NC2N1 (centres undefined)
not listed: [11]
inactive: all other assays above

Cc1cccc(NC(=S)N(C)C)c1
not listed: [6]
inactive: all other assays above

Cc1ccccc1OCC1CO1 (centres undefined)
not listed: [6] | [10]
inactive: all other assays above

CCc1nccnc1C
not listed: [10] | [11]
inactive: all other assays above

Cc1cccc(Nc2ccncc2S(=O)(=O)NC(=O)NC(C)C)c1
not listed: [6]
inactive: all other assays above

Cc1nc2ccccc2c(=O)o1
not listed: [5] | [7] | [9] | [10] | [20]
inactive: all other assays above

C[C@H]1O[C@H](O[C@H]2[C@H](O)[C@@H](O)[C@@H](O[C@H]3[C@H](O)[C@@H](O)[C@H](O)O[C@@H]3CO)O[C@@H]2CO)[C@H](O)[C@@H](O)[C@@H]1N[C@H]1C=C(CO)[C@@H](O)[C@H](O)[C@H]1O
not listed: [5] | [6] | [7]
inactive: all other assays above

O=CN1CCOCC1
not listed: [5] | [7] | [9] | [10]
inactive: all other assays above

C1=CCC(c2ccccc2)CC1 (centres undefined)
not listed: [5] | [7]
inactive: all other assays above

O=C(O)CCNC(=O)c1ccccc1
not listed: [5] | [7] | [9] | [10] | [11] | [20]
inactive: all other assays above

CCNC(=O)NCCCOc1cccc(CN2CCCCC2)c1
not listed: [5] | [7] | [10]
inactive: all other assays above

Cc1ccc(C(=O)C(=O)O)cc1C
not listed: [5] | [7] | [20]
inactive: all other assays above

CCCCCN(CCCOC)C(=O)C(CCC(=O)O)NC(=O)c1ccc(Cl)c(Cl)c1 (centres undefined)
not listed: [5] | [6] | [7]
inactive: all other assays above

CN=C(NC#N)NCCSCc1csc(N=C(N)N)n1
not listed: [5] | [7] | [10]
inactive: all other assays above

CCCCOC(=O)C(C)OC(=O)CCC (centres undefined)
not listed: [5] | [7] | [10]
inactive: all other assays above

CN[C@@H]1[C@@H](O)[C@@H](O[C@@H]2[C@H](O)[C@H](O[C@H]3OC(CN)=CC[C@H]3N)[C@@H](N)C[C@H]2N)OCC1(C)O (some centres undefined)
not listed: [5] | [7] | [9] | [11]
inactive: all other assays above

CC(C)(C)NCCO
not listed: [5] | [6] | [7] | [20]
inactive: all other assays above

C1CCN2C[C@@H]3C[C@@H](CN4CCCC[C@@H]34)[C@H]2C1
not listed: [5] | [7]
inactive: all other assays above

CN(C)CCOCCN(C)CCO
not listed: [5] | [6] | [7] | [11]
inactive: all other assays above

O=C(O)c1ccccc1C(=O)Nc1ccc(S(=O)(=O)Nc2nccs2)cc1
not listed: [5] | [6] | [7]
inactive: all other assays above

CC(C)CCO
not listed: [5] | [6] | [7] | [20]
inactive: all other assays above

CCC(CO)CO
not listed: [5] | [7] | [10] | [11]
inactive: all other assays above

CCNC(=O)/C=C/c1cccc(Br)c1
not listed: [5] | [7]
inactive: all other assays above

CCCCC(CC)COC(=O)c1ccccc1 (centres undefined)
not listed: [5] | [7] | [9]
inactive: all other assays above

O=[Si]=O
not listed: [5] | [7] | [11]
inactive: all other assays above

C=CC(C)(O)CC/C=C(\C)CC (centres undefined)
not listed: [5] | [6] | [7]
inactive: all other assays above

CCC(O)C(C)(C)C (centres undefined)
not listed: [5] | [6] | [9] | [10]
inactive: all other assays above

CCCCC(C)C(=O)O (centres undefined)
not listed: [5] | [7] | [11]
inactive: all other assays above

O=S(=O)(O)CCO
not listed: [5] | [7]
inactive: all other assays above

COc1cc2c3cc1Oc1cc(ccc1O)C[C@@H]1c4c(cc(OC)c(O)c4Oc4ccc(cc4)C[C@@H]3N(C)CC2)CC[N+]1(C)C
not listed: [5] | [6] | [11]
inactive: all other assays above
